Sampled rows, rich in hits. Any-hit rate of the full collection: about 21%.
DT40 TDP1 CPT = qHTS for Inhibitors of human tyrosyl-DNA phosphodiesterase 1 (TDP1): qHTS in cells in presence of CPT. chicken DT40 Tdp1-/-;hTDP1 cells + 20 nM CPT, ATP luminescence, 48 h. Potency, µM (titrated, usually from 46.2 µM), hits mostly inhibitors. actives 12% (n = 420,000). AID 686979, 2013; further: nearly all actives have a fitted effect of over 55% in size
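Cell growth measured by CellTiter-Glo luminescence after a minimum 48 h, 37 C compound exposure with 20 nM CPT in Tdp1-knockout DT40 cells stably expressing hTDP1, seeded 400/well; qHTS titration format.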
IL1B secr inh = qHTS for Inhibitors of Inflammasome Signaling: IL-1-beta AlphaLISA Primary Screen. THP-1 LPS/ATP IL-1B secretion, AlphaLISA, 16 h; hits give low values. activity change, % at 57.5 µM. actives 4.7% (n = 360,000). AID 743279, 2014; in the data active means activity change below about -50%; inconclusive means mostly about -30% to -49%
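Secreted IL-1B measured by AlphaLISA bead assay after 16 h compound exposure of THP-1 cells; compounds (final up to 57.5 uM) added 1 h before LPS (250 ng/mL) and ATP (1.25 mM) stimulation; lower signal means less secretion.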
ELG1 DNA repair = qHTS screen for small molecules that inhibit ELG1-dependent DNA repair in human embryonic kidney (HEK293T) cells expressing luciferase-tagged ELG1; HEK293T ELG1-luciferase reporter, luminescence, 16 h; DNA damage induced by 5-fluorouridine; Potency, µM (titrated, usually from 46.1 µM), actives largely listed as inhibitors; actives 2.3% (n = 330,000); AID 504467, 2011; further: nearly all actives have a fitted effect of over 55% in size
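HEK293T cells expressing luciferase-tagged ELG1 (2,000/well) received 5-Fluorouridine plus compound or DMSO for 16 hr at 37 °C. Luciferase was read by ONE-Glo luminescence after 30 min at room temperature.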
VP16 counter = VP16 counterscreen qHTS for inhibitors of ROR gamma transcriptional activity; AID 2546, 2010; Potency, µM (highest dose often 53.6 µM), actives largely listed as inhibitors; actives 3.5% (n = 310,000); Drosophila S2 Gal4-VP16 UAS-luciferase, luminescence, 20 h;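 further: Gal4-VP16 expression switched on by copper sulfate through the metallothionein promoter; nearly all actives have a fitted effect of over 50% in size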
RORgamma inh = qHTS for inhibitors of ROR gamma transcriptional activity | Nuclear receptor ROR-gamma (Mus musculus), P51450 | Drosophila S2 Gal4-RORgamma UAS-luciferase reporter, 20 h | Potency, µM (top dose mostly 53.6 µM), most hits filed as inhibitors | actives 5.4% (n = 310,000) | AID 2551, 2010; further: nearly all actives have a fitted effect of over 60% in size
Target sequence (P51450 whole entry, looked up, the tested form may be a part): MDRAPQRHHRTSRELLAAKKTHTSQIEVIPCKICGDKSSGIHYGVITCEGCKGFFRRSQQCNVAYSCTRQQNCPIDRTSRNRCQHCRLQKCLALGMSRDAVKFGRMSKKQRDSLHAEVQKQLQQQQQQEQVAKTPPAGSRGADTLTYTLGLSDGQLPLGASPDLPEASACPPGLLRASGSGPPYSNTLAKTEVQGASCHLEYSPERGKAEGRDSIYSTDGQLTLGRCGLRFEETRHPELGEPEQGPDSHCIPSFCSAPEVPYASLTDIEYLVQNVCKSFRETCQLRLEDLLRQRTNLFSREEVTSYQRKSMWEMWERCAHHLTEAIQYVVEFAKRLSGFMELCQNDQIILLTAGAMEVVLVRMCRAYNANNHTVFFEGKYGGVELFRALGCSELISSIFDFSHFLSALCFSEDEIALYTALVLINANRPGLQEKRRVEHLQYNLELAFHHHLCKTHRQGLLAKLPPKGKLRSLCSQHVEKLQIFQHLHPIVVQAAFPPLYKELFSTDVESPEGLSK
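In this cell-based reporter format, copper sulfate (700 uM final) drives Gal4–ROR gamma fusion expression from a metallothionein promoter in Drosophila Schneider cells; compounds preincubated 1 hr, reporter read after 20 hr at ambient temperature.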
DT40 TDP1 no CPT = qHTS for Inhibitors of human tyrosyl-DNA phosphodiesterase 1 (TDP1): qHTS in cells in absence of CPT; DT40 Tdp1-/- hTDP1 cells, no CPT, ATP luminescence, 48 h; actives 15% (n = 420,000); Potency, µM (highest dose often 46.2 µM), most hits filed as inhibitors; further: nearly all actives have a fitted effect of over 55% in size
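Readout: luminescence from CellTiter-Glo after 30 min in the dark at RT. Cells: DT40 Tdp1-/- with stable hTDP1, 400/well. Exposure: compounds alone, ≥48 hr, 37 °C.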
Each line names hits and unclear results; the compound was inactive in the other large screens. Unless noted, the call rests on the fitted dose curve; in most records, active means well fitted curve in the direction sought with a large enough effect; inconclusive means small, poorly fitted or top-dose-only effect, or another doubt; inactive means no such curve, though single readings can be large; an effect the other way counts as inactive or inconclusive.

Cc1ccc(NC(=S)NC(=O)c2ccccc2)cc1NC(=S)NC(=O)c1ccccc1	ELG1 DNA repair inconclusive, VP16 counter 7.1µM, RORgamma inh 1.4µM, DT40 TDP1 no CPT inconclusive
Cc1ccc(-c2cnc3c(Cl)c(C)nn3c2)cc1	DT40 TDP1 CPT 20.6µM, ELG1 DNA repair inconclusive, VP16 counter inconclusive, DT40 TDP1 no CPT 10.3µM
O=C(Nc1cccnc1)C1Cc2c(-c3ccc4c(c3)OCO4)ccnc2O1 (stereo not drawn)	DT40 TDP1 CPT 20.6µM, IL1B secr inh -56.8, DT40 TDP1 no CPT 1.03µM (no result: ELG1 DNA repair, VP16 counter, RORgamma inh)
CCSc1ccc([C@@H]2[C@@H]3C(=O)N(CC)C(=O)[C@@H]3[C@]3(C(=O)OC)CCCCN23)cc1OC	DT40 TDP1 no CPT inconclusive (no result: VP16 counter, RORgamma inh)
COc1c(C)cc(C(=O)C2CCCN(Cc3cnc(N4CCOCC4)s3)C2)cc1C (stereo not drawn)	ELG1 DNA repair 21µM, DT40 TDP1 no CPT inconclusive
N#C/C(=C\c1ccc(-c2nc3ccccc3s2)o1)C(N)=O	DT40 TDP1 CPT inconclusive, ELG1 DNA repair inconclusive, RORgamma inh inconclusive, DT40 TDP1 no CPT 18µM
CCC(=O)N(CC(=O)Nc1sc(C)c(C)c1C(N)=O)Cc1ccc(F)cc1	DT40 TDP1 CPT 21µM, DT40 TDP1 no CPT 15µM
Cc1cc(C)cc(N(C(=O)CCC(=O)Nc2cc(C)on2)C(C(=O)NC2CCCC2)c2ccco2)c1 (stereo not drawn)	DT40 TDP1 CPT inconclusive, ELG1 DNA repair inconclusive, DT40 TDP1 no CPT 21µM
CCC(=O)N1CCc2cc(CNC(=O)Nc3ccc(OC)cc3OC)ccc21	none (no result: IL1B secr inh, ELG1 DNA repair, VP16 counter, RORgamma inh)
COc1ccc(N2CCC(CNC(=S)Nc3cc(C)cc(C)c3)C2)cc1 (stereo not drawn)	DT40 TDP1 CPT inconclusive, IL1B secr inh -91, ELG1 DNA repair inconclusive, DT40 TDP1 no CPT 15µM
Cc1c(Cl)cccc1NC(=O)NC1CCCCC1	none
Cc1onc(-c2c(F)cccc2Cl)c1C(=O)N(C)CCc1ccccn1	none
COc1cc(CNCCc2ccc(S(N)(=O)=O)cc2)ccc1OCC(=O)NC(C)(C)C	none
CCCCCN1C(C(=O)c2ccccc2)=C(NC(=O)c2ccc(C)cc2)c2ccccc2S1(=O)=O	DT40 TDP1 CPT 18µM, DT40 TDP1 no CPT 16µM (no result: IL1B secr inh, ELG1 DNA repair, VP16 counter, RORgamma inh)
Cc1c2cnn(CC(=O)N3CCCCC3)c(=O)c2c(C)n1Cc1ccc(Cl)cc1	DT40 TDP1 CPT 23.1µM, DT40 TDP1 no CPT 23.1µM (no result: IL1B secr inh, ELG1 DNA repair, VP16 counter, RORgamma inh)
COC(=O)N1CCC2(CC1)CN(C(=O)Nc1cccc(C#N)c1)C2	none (no result: IL1B secr inh, ELG1 DNA repair)
C#CCOCCOCCOCCNc1nc(N2CCOCC2)nc(N2CCN(C(=O)CCCCCCCCCCNC(=O)[C@H]([C@@H](C)CC)n3cc(CCCCN=C(N)N)nn3)CC2)n1	IL1B secr inh inconclusive, ELG1 DNA repair inconclusive (no result: VP16 counter, RORgamma inh)
C/C(CCN1CCCCc2nc(C)c(C)cc21)=N\O[C@@H](C)CN1CCCc2nc(C)c(C)cc21	none (no result: DT40 TDP1 CPT, IL1B secr inh, ELG1 DNA repair, DT40 TDP1 no CPT)
N#CC1=C2SCN(C3CCCCC3)CN2C(=O)CC1c1ccc(Cl)cc1 (stereo not drawn)	DT40 TDP1 CPT 4.6µM, DT40 TDP1 no CPT inconclusive (no result: IL1B secr inh, ELG1 DNA repair, VP16 counter, RORgamma inh)
O=C(Nc1nccs1)[C@@H]1CC=C[C@@H]2CCN(C3CC3)C(=O)[C@@H]21	none (no result: IL1B secr inh, ELG1 DNA repair, VP16 counter, RORgamma inh)
C[C@@H]1CN([C@@H](C)CO)C(=O)c2cc(Br)cnc2O[C@H]1CN(C)C(=O)Cc1ccccn1	none (no result: ELG1 DNA repair, VP16 counter, RORgamma inh)
S=C(NCc1ccc2c(c1)OCO2)NC1CCN(Cc2ccccc2)CC1	DT40 TDP1 CPT inconclusive, IL1B secr inh inconclusive, VP16 counter inconclusive, RORgamma inh inconclusive, DT40 TDP1 no CPT inconclusive
Cc1ccc(NC(=O)CCCN2C(=O)NC(C)(C)C2=O)cc1	none (no result: VP16 counter, RORgamma inh)
O=C(N/N=C\c1ccccc1F)c1ccc(-c2ccccc2)cc1	ELG1 DNA repair inconclusive
COc1cccc(NC(=O)c2ccc(CN3CCN(c4ccccc4)CC3)cc2)c1	DT40 TDP1 CPT inconclusive, RORgamma inh inconclusive, DT40 TDP1 no CPT 18µM
CC1CCCN(c2nc3c(-c4ccc(Cl)cc4)nnn3c3ccccc23)C1 (stereo not drawn)	none (no result: IL1B secr inh, ELG1 DNA repair, VP16 counter, RORgamma inh)
Cn1c(/C=C/c2ccccc2)nc2ccccc21	DT40 TDP1 CPT inconclusive, ELG1 DNA repair inconclusive, VP16 counter 7.1µM, RORgamma inh 10µM, DT40 TDP1 no CPT 16µM
CC1CCN(S(=O)(=O)c2ccc3nc(N4CCN(c5ccccc5)CC4)ccc3c2)CC1	none
CCCCN(CCCNC(=O)c1cc(Nc2cccc(SC)c2)nc2ccccc12)Cc1ccccc1	DT40 TDP1 CPT 6.51µM, DT40 TDP1 no CPT 4.11µM (no result: IL1B secr inh, ELG1 DNA repair, VP16 counter, RORgamma inh)
O=c1[nH]cnc2c1ncn2-c1ccc(N(CCO)CCO)cc1	none (no result: ELG1 DNA repair, VP16 counter, RORgamma inh)
CCN(CC)S(=O)(=O)c1ccc2c(c1)N(CC(=O)NCc1ccccc1)C(=O)C1CCCCN21 (stereo not drawn)	DT40 TDP1 CPT inconclusive (no result: IL1B secr inh, ELG1 DNA repair, VP16 counter, RORgamma inh)
CC1CC(C)CN(S(=O)(=O)c2ccc(C(=O)Nc3nnc(-c4cccs4)o3)cc2)C1 (stereo not drawn)	DT40 TDP1 CPT 6.3µM, ELG1 DNA repair 5.8µM, VP16 counter 0.5µM, RORgamma inh 0.25µM, DT40 TDP1 no CPT 5µM
CCCN1CCN(C(=O)Cn2ncc3c4ccccc4n(Cc4cccc(Cl)c4)c3c2=O)CC1	DT40 TDP1 CPT 13µM, DT40 TDP1 no CPT 11.6µM (no result: IL1B secr inh, ELG1 DNA repair, VP16 counter, RORgamma inh)
Cc1ccc(C)c(N2CCN(C(=O)CCc3nc(-c4ccc(Cl)cc4)no3)CC2)c1	none (no result: VP16 counter, RORgamma inh)
CC(=O)NCCC(=O)Nc1ncc(S(=O)(=O)c2ccc([N+](=O)[O-])cc2)s1	none (no result: VP16 counter, RORgamma inh)
CCOC(=O)c1[nH]c(C)c(CCC(=O)NCc2ccc(OCC)cc2)c1C	none (no result: IL1B secr inh, ELG1 DNA repair, VP16 counter, RORgamma inh)
